Most compounds without a hit are left out; they make up all but 19% or so of the library.
KB-3-1 cytotox – kills parental KB-3-1 adenocarcinoma cells. actives 1.4% (n = 400,000). KB-3-1 viability, CellTiter-Glo ATP luminescence, 72 h. Potency, µM (titrated, usually from 46.1 µM), usual class: cytotoxic; note: nearly all actives have a fitted effect of over 60% in size
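Luminescent ATP read-out (CellTiter-Glo) measures survival of drug-naive KB-3-1 cells after 72 h compound exposure at 37 °C. Titration series was screened from lowest to highest concentration, with DMSO vehicle plates as background controls.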
HT1080 IDH1KD tx – kills HT-1080 cells with IDH1 knockdown | AID 686971 | actives 2% (n = 360,000) | Potency, µM (top dose mostly 46.1 µM), for inactives: at the top dose activity, negative = toxicity, usual class: cytotoxic | HT-1080 IDH1 knockdown viability, ATP luminescence, 48 h;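 note: 0% = DMSO wells and -100% = cell-free medium wells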
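Using the IDH1-knockdown HT-1080 line run in the same batch and compound series as the NT line, viability after 48 h at 37 °C was determined by CellTiter-Glo luminescence and expressed as % activity.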
DT40 TDP1 CPT – DT40-hTDP1 cell growth loss with CPT; chicken DT40 Tdp1-/-;hTDP1 cells + 20 nM CPT, ATP luminescence, 48 h; Potency, µM (top dose mostly 46.2 µM), for the others: at the top dose activity change, negative = growth inhibition, hits mostly inhibitors; actives 12% (n = 420,000); AID 686979; note: nearly all actives have a fitted effect of over 55% in size
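Chicken DT40 Tdp1-/- cells stably complemented with human TDP1 were seeded at 400 cells/well in medium containing 20 nM camptothecin, exposed to pin-transferred compounds, and grown at 37 °C for at least 48 hr. Viability was read as ATP luminescence.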
HT1080NT lethal – kills 2HG-producing HT-1080-NT fibrosarcoma cells; Potency, µM (highest dose often 46.1 µM), for the others: at the top dose activity, negative = less viability, hits mostly cytotoxic; actives 1.6% (n = 360,000); HT-1080-NT fibrosarcoma viability, CellTiter-Glo ATP luminescence, 48 h;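 note: NT is the 2HG producing partner of a matched IDH1 knockdown line; 0% = DMSO-treated cells and -100% = media-only wells without cells; nearly all actives have a fitted effect of over 55% in size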
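HT-1080-NT; 750 cells/well; 5% FBS RPMI; 48 h compound, 37 degrees C; CellTiter-Glo luminescence; curve fitting and curve-class assignment.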
KB-V1 cytotox – KB-V1 MDR subline cytotoxicity. KB-V1 MDR cells viability, CellTiter-Glo, 72 h. Potency, µM (series often up to 46.1 µM), usual class: cytotoxic. actives 3.4% (n = 400,000); note: nearly all actives have a fitted effect of over 60% in size
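Following 72 h at 37 degrees C with compound, KB-V1 cell viability was read by CellTiter-Glo luminescence, medium being phenol-red-free DMEM plus 10% FBS; concentration-response parameters came from normalized, curve-fitted qHTS data.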
DT40 TDP1 no CPT – qHTS for Inhibitors of human tyrosyl-DNA phosphodiesterase 1 (TDP1): qHTS in cells in absence of CPT; actives 15% (n = 420,000); DT40 Tdp1-/- hTDP1 cells, no CPT, ATP luminescence, 48 h; Potency, µM (doses to about 46.2 µM), for inactives: top-dose activity change, negative = growth inhibition, usual class: inhibitors; note: nearly all actives have a fitted effect of over 55% in size
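DT40 Tdp1-/-;hTDP1 cells, no CPT (DMSO vehicle only), 400 cells/well; compounds pin-transferred; ≥48 hr, 37 °C; CellTiter-Glo 30 min RT dark, luminescence read.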
The depositor's hits bear a star; i = inactive; u = inconclusive; x = no result shown; [ ] = another dose, or the depositor's remark. Calls come from the whole dose curve; as a rule, active = well fitted curve in the direction sought with a large enough effect; inconclusive = small, poorly fitted or top-dose-only effect, or another doubt; inactive = no such curve, though single readings can be large; an effect the other way counts as inactive or inconclusive. Unless noted, % is set by controls: 0 for no effect and ±100 for the full control effect; potency is the fitted concentration of half-maximal effect.

SMILES	KB-3-1 cytotox	HT1080 IDH1KD tx	DT40 TDP1 CPT	HT1080NT lethal	KB-V1 cytotox	DT40 TDP1 no CPT
COc1ccccc1C(=O)Nc1ccccc1OCc1cc(=O)n2c(C)csc2n1	i	x	u	x	i	16µM*
COc1ccc(-c2oc3c(c2C#CC2(O)CCCCC2)C(OC(C)=O)CCC3)cc1 (stereo unspecified)	i	u	u	u	u	u
CC(=O)Nc1ccc(Nc2ccc3nonc3c2[N+](=O)[O-])cc1	i	0%	-23%	1%	i	u
Cc1nc2ccccn2c1-c1csc(Nc2ccc(C(=O)O)cc2)n1	u	3.3µM*	2.9µM*	2.1µM*	u	3.7µM*
CCOC(=O)N1CCc2c(sc3c2c(=O)n(CCc2ccccc2)c(=O)n3Cc2c(F)cccc2Cl)C1	x	x	u	x	x	26µM*
O=C(NC1CCC(n2cc(C(=O)NC3CC3)nn2)CC1)C(=O)c1ccccc1 (stereo unspecified)	x	x	-12%	x	x	-4%
Cc1n[nH]c(=O)c2c(NC(=O)CSc3nc4ccccc4c(=O)n3CCCOC(C)C)oc(C)c12	i	0%	u	8%	i	u
Oc1c(C(c2ccccc2F)N2CCN(Cc3ccccc3)CC2)sc2nc(-c3ccco3)nn12 (stereo unspecified)	i	x	2%	x	i	-21%
CC(C)C(C)(C)C(C)(C)C(C)(C)S	x	x	11%[92.5 µM]	x	x	6%[92.5 µM]
CN(Cc1c(F)cccc1Cl)C(=O)CCc1c[nH]c2ccccc12	i	-18%	u	-8%	i	u
O=C1c2ccccc2NC(c2ccco2)N1/N=C/c1ccco1 (stereo unspecified)	i	-3%	-26%	-2%	i	-27%
CCN1CCCC1CN(Cc1cc2ccc(C)cc2[nH]c1=O)C(=S)Nc1cccc(OC)c1 (stereo unspecified)	i	18µM*	u	u	i	29µM*
CN(c1ccccc1)S(=O)(=O)c1ccc(C(=O)Nc2ccncc2)cc1	i	-11%	u	-10%	u	15µM*
CC(C)S(=O)(=O)c1csc(C(=O)NN)c1Cl	i	-3%	2%	4%	i	-8%
CCOc1ccccc1C(=O)Nc1ccc(C(=O)c2ccccc2)cc1	u	0%	23µM*	-12%	i	u
COc1ccc(C2=NN(c3nc(-c4ccc(CNC(C)=O)cc4)cs3)C(c3ccco3)C2)cc1 (stereo unspecified)	i	-3%	21µM*	-5%	i	18µM*
COC(=O)N/N=C/c1ccc(-c2cc(Cl)ccc2Cl)o1	u	2%	6%	-2%	21µM*	-3%
O=C(NN=Cc1ccccc1O)C1CC1	i	-5%	5.8µM*	1%	u	10µM*
C=CCOC(=O)C1=C[C@@H](c2ccc(Br)cc2)[C@H](CCCO)[C@@H](OCC)O1	i	-5%	u	-2%	i	u
CCOC(=O)N1CCC(NC(=O)c2ccc3c(c2)N=C(C)c2ccccc2S3)CC1	i	-22%	u	-14%	i	u
COC(=O)N1CCN(c2ccc(Cl)c(Cl)c2)CC1	u	6%	u	-2%	23µM*	u
CCNc1ncc2nc(-c3ccccc3)c(=O)n(CCc3ccccc3)c2n1	x	x	2%	x	x	-12%
O=C(Nc1cccc(-c2cccc(F)c2)c1)C1CCN(C2CCC2)CC1	i	0%	u	u	i	5.2µM*
Cc1c(Cl)c([N+](=O)[O-])nn1CCCC(=O)NCCc1ccccc1	i	-1%	6%	24%	u	2%
CCN(Cc1ccncc1)Cc1ccc2c(c1)CN(C(=O)c1ccc(C#CC(C)(C)O)o1)CCO2	x	x	4%[9.04 µM]	x	x	u
SMILES	KB-3-1 cytotox	HT1080 IDH1KD tx	DT40 TDP1 CPT	HT1080NT lethal	KB-V1 cytotox	DT40 TDP1 no CPT
Cc1ccc(C(=O)c2cn(Cc3ccccc3F)c3cc4c(cc3c2=O)OCCO4)cc1	i	x	u	x	i	u
O=C(COc1ccccc1CNCc1ccccc1)Nc1ccccc1	i	11µM*	u	u	i	18µM*
C=Cc1cccc(NC(=O)c2ccc(NC(=O)c3ccco3)cc2)c1	i	-10%	15µM*	-4%	i	6.5µM*
COCCNc1nc2c(c(=O)n(C)c(=O)n2C)n1Cc1c(F)cccc1Cl	u	x	1.8µM*	x	i	2.6µM*
Cc1ccc([C@H]2C[C@H](O)[C@@H](n3cc(COC(=O)c4ccccc4)nn3)CN2Cc2cccs2)cc1	u	u	21µM*	u	u	23µM*
COc1ccc(Cn2c(=O)[nH]c3cc(C(=O)N4CCN(c5ccccc5OC)CC4)ccc3c2=O)cc1	21µM*	-19%	u	u	u	23µM*
CCNc1ncc2nc(-c3cn(C)c4ccccc34)c(=O)n(Cc3cccs3)c2n1	x	x	-26%	x	x	-7%
Cc1cc(SCC(=O)N2CCCC2=O)nc2ccccc12	i	-4%	11%	-4%	i	-6%
COc1cccc(NC(=O)CSc2nnc(-c3cc(C)[nH]n3)n2N)c1	i	0%	-4%	7%	i	3%
CC1(C(=O)NS(=O)(=O)c2ccc(Cl)cc2)CCN1C(=O)CCc1cccs1 (stereo unspecified)	i	10%	-12%	20%	i	-1%
COc1ccc(C(O)c2nc(-c3ccc4ccccc4c3)cs2)cc1 (stereo unspecified)	i	-14%	u	-28%	i	16µM*
CCCCc1cc(=O)oc2cc(OCc3cc(OC)c(OC)c(OC)c3)c(Cl)cc12	i	-23%	u	-29%	i	15µM*
O=S(=O)(Nc1ccccc1)c1ccc(-c2cnc(C3CC3)o2)cc1	u	u	3.7µM*	u	u	2.3µM*
COCOCCn1cc(CN2CCS(=O)(=O)N(Cc3ccc(-c4ccc(Cl)cc4)cc3)C(C(C)C)C2=O)nn1 (stereo unspecified)	i	-1%	18µM*	-13%	i	21µM*
CCOc1ccc(C2C(C(=O)OC)=C(C)NC3=C2C(=O)c2ccccc23)cc1OC (stereo unspecified)	i	x	18µM*	x	i	21µM*

Screens: PubChem BioAssay, National Center for Advancing Translational Sciences (NCATS)
